TAG inh: triacylglycerol accumulation inhibition | inhibition, % at 12.5 µM | H9c2 cells, Nile Red lipid (TAG) fluorescence; cells loaded with 200 µM oleic acid | hit rate 0.66% among 230,000;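 active = pattern-corrected inhibition of lipid staining of at least 50% with the nuclear-stain viability signal not falling by more than 50%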;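 also: 0% = DMSO wells and 100% = triacsin C control wells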
Gli-Sufu antag: Gli-Sufu pathway antagonism. Sufu-KO-LIGHT fibroblasts, Gli luciferase reporter luminescence. inhibition, % at 5 µM. hit rate 0.74% among 340,000. AID 588413;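 active = inhibition above about 55%, limit read from the data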;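 also: 0% = DMSO-treated cells and 100% = wells with medium but no cells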
NR2F2 inh: NR2F2 (human) inhibition, primary screen; HEK293T NGFI-A luciferase reporter, luminescence; inhibition, % at 8.6 µM; hit rate 0.7% among 370,000;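 active = inhibition above a per-plate cutoff, mean inhibition of test wells between control levels plus 3 SD, cut at about 38% in these data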;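 also: cells cotransfected with COUP-TFII expression vector driving the NGFI-A reporter; 0% = median of COUP-TF2 test wells and 100% = reporter-only cells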
Target sequence (P24468 whole entry, looked up): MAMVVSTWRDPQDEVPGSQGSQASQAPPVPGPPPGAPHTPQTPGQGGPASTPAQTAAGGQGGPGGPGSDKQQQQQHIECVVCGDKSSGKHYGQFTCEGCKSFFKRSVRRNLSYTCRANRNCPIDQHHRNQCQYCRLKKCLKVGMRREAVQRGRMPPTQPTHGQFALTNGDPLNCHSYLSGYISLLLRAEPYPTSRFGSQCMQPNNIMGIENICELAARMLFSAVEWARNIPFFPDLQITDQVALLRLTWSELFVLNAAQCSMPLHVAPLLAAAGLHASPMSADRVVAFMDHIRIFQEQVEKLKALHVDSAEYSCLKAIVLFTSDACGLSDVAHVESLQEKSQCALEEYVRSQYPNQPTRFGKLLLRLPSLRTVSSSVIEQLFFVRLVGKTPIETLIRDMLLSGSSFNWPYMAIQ
Cardio protect: myocardial damage modulation in H9c2 cells; H9c2 cardiomyocytes, H2O2 injury protection, ATPLite, 2 h; protection from H2O2 cell death, % at 20 µM; hit rate 0.63% among 360,000;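 active = compounds giving at least 50% protection of heart cells from peroxide-induced death in the single-dose screen, raw or plate-pattern-corrected value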;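 also: 0% = DMSO wells with peroxide and 100% = DMSO wells without peroxide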
Jurkat NFkB inh: inhibitors of the PMA/ionomycin-induced NF-kB reporter in Jurkat cells; PMA/ionomycin-induced NF-kB luciferase reporter, luminescence; inhibition, % at 4 µM; hit rate 0.53% among 330,000; AID 435003; in the data active = inhibition above about 50%
697 NFkB inh: lowers PMA/ionomycin-induced NF-kB signal in 697 B cells | 697 B-cell NF-kB luciferase reporter, 16 h | inhibition, % at 4 µM | hit rate 0.33% among 330,000 | AID 435022; in the data active = inhibition above about 35%
Jurkat NFkB conf: inhibitors of the PMA/ionomycin-induced NF-kB reporter in Jurkat cells, retest; shares compounds with Jurkat NFkB inh; Jurkat NF-kB luciferase, 16 h; inhibition, % at 4 µM; hit rate 27% among 2,700; AID 435020;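 active = inhibition reaching about 45% at 4 µM in either replicate, limit read from the data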;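 also: plate controls were PMA/ionomycin stimulated DMSO wells for no effect and unstimulated DMSO wells for full effect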
* = called active by the depositor; . = no result given. Hits are enriched below; roughly 2.6% of the tested compounds scored in any of these assays.

SMILES | TAG inh | Gli-Sufu antag | NR2F2 inh | Cardio protect | Jurkat NFkB inh | 697 NFkB inh | Jurkat NFkB conf
O=C1C=CCC(/C=C/c2ccccc2)O1 (stereo not drawn) | . | 21.6 | 26.3 | . | 100.1* | -165.2 | 95.9*
S=C(NCc1cccnc1)Nc1cccc2ccccc12 | . | -1.2 | -1.8 | 0.2 | 5.9 | 0.7 | .
CCCN1CCC(=NNc2ccc(S(=O)(=O)N(CC)CC)cc2[N+](=O)[O-])CC1 | 46.0 | -4.7 | 3.6 | -5.2 | 58.8* | -11.7 | -6.8
COc1ccc2nc3oc(C(=O)NC4CCN(Cc5ccccc5)CC4)cc3cc2c1 | -12.6 | 9.5 | -4.0 | 2.7 | 62.5* | -38.2 | 22.5
Cn1ncc2c(N3CCN(c4ccc(Cl)c(Cl)c4)CC3)ncnc21 | 28.1 | -172.0 | -8.6 | -22.8 | 58.8* | 32.2 | 60.4*
O=S1(=O)C=C(Sc2nnc(-c3ccccc3)o2)c2ccccc21 | . | -2.5 | . | -21.7 | 89.5* | -43.7 | 65.2*
COCC(=O)N(C)[C@H]1C[C@H]2c3[nH]c4c(-c5ccc6c(c5)OCO6)cccc4c3CCN2C(=O)[C@H]1[C@H](C)O | . | . | -7.0 | . | . | . | .
C=CCN1[C@H](CC(C)C)COc2cc(F)ccc2S1(=O)=O | . | . | -8.2 | . | . | . | .
Oc1ccc(C[C@H]2CNCCN2CCC23CC4CC(CC(C4)C2)C3)cc1 | -0.4 | 3.7 | -21.0 | -10.4 | 11.8 | 7.2 | .
Oc1ccc(-c2csc(Nc3ncccn3)n2)cc1 | 9.5 | -36.4 | -63.8 | -6.3 | -158.9 | -207.6 | -59.4
O=C(NCCc1ccc(Cl)cc1)c1ccc2c(c1)OCCO2 | . | -86.0 | -29.9 | -5.9 | -168.5 | -222.7 | -132.8
Cc1cccc(N2CCN(S(=O)(=O)c3cc(-c4cc(C)no4)ccc3C)CC2C)c1 (stereo not drawn) | . | 15.2 | 33.7 | -12.1 | 64.0* | -25.6 | 31.8
CSc1ccccc1-c1nnc(-c2ccccc2)o1 | 24.1 | -71.0 | -57.8 | -27.3 | -158.6 | -172.6 | -85.3
Nc1[nH]c(C(=O)c2ccccc2)c(-c2ccc(Cl)cc2Cl)c1C(=O)NCCC1=CCCCC1 | . | . | -2.9 | . | . | . | .
COC(=O)Nc1ccc(S(=O)(=O)N2c3ccccc3CCC2C)cc1 (stereo not drawn) | . | 10.0 | 9.5 | -10.5 | 53.3* | -85.4 | 38.2
CCc1cccc(C)c1NC(=O)COC(=O)c1c2c(nc3ccccc13)/C(=C\c1cccs1)CCC2 | . | 26.5 | 11.3 | 1.0 | -4.8 | -19.8 | .
COc1ccc(NC(=O)c2nc(S(=O)(=O)Cc3cccc(C)c3)ncc2Cl)c(OC)c1 | . | 1.3 | -10.4 | -11.2 | 53.8* | -242.6 | -0.2
O=C(c1cccc(N2CCNC2=O)c1)N1CCCC(Nc2cccc(F)c2)C1 (stereo not drawn) | -3.5 | 2.4 | -4.2 | -3.3 | -18.4 | 7.7 | .
O=C(C#Cc1ccccc1)Nc1cccc(F)c1 | . | -7.6 | 0.0 | -9.4 | 72.8* | -99.6 | -45.9
Cc1ccc(-n2nnc(-c3cc4ccccc4n3C)n2)cc1 | 10.4 | -109.5 | 4.1 | -10.1 | -151.8 | -182.0 | -47.5
COc1cccc(/C=N/Nc2ncnc3scc(-c4ccccc4)c23)c1O | . | 88.1* | -6.3 | 69.5* | 73.1* | -19.9 | 57.0*
Cc1ccccc1-n1nc(C)c2cc(C(=O)N3CCOCC3)sc21 | . | 1.6 | 3.2 | -0.5 | -0.3 | 16.0 | .
CCc1ccc(/C=N/NC(=O)c2cc(C3CC3)nc3ccccc23)s1 | 29.1 | 2.8 | -4.9 | -5.3 | 58.3* | -22.8 | 33.0
CCS(=O)(=O)c1ncc(Cl)c(C(=O)Nc2ccc(S(=O)(=O)N(C)c3ccccc3)cc2)n1 | . | 26.9 | 16.8 | -19.5 | 74.7* | -112.8 | 49.4
O=C(N[C@H](C(=O)N1CCC[C@H]1C(=O)NC1CCCC1)C1CCCCC1)c1ccco1 | . | . | -13.9 | . | . | . | .
SMILES | TAG inh | Gli-Sufu antag | NR2F2 inh | Cardio protect | Jurkat NFkB inh | 697 NFkB inh | Jurkat NFkB conf
COC(=O)c1cc2c(c3c4cc(F)ccc4n(S(=O)(=O)c4cccc(C)c4)c13)C(=O)N(Cc1ccccc1OC)C2 | . | . | -11.4 | . | . | . | .
O=C(c1ccc(-c2ccccc2)cc1)C1CCCN(C(=O)c2ccncc2)C1 (stereo not drawn) | 5.6 | 23.4 | 9.2 | -2.8 | -13.4 | -3.9 | .
Clc1cccc(-c2nnc(-c3ccccc3)o2)c1 | . | -4.5 | -47.5 | -23.9 | -183.9 | -227.0 | -93.4
COC(=O)C1CN(Cc2ccc(F)cc2)CCS(=O)(=O)N1Cc1cn(Cc2ccc(Cl)cc2)nn1 (stereo not drawn) | . | . | 13.4 | . | . | . | .
COc1cc(-c2noc(C)c2C#Cc2ccccn2)cc(OC)c1OC | 69.7* | 23.7 | -30.2 | 3.9 | 60.0* | -25.6 | 37.0
CCCCCn1c(=O)[nH]c2cc(C(=O)NC3CCN(Cc4ccccc4)CC3)ccc2c1=O | 14.2 | 8.4 | 15.8 | -14.0 | 51.1* | -53.6 | 35.8
CC(C)c1[nH]nc2c1C(c1cccc(C(F)(F)F)c1)NC2=O (stereo not drawn) | . | . | 1.7 | . | . | . | .
Cc1ccc(-c2nc3cc(N)ccc3o2)cc1Br | . | -85.5 | -13.6 | -8.9 | -159.7 | -140.2 | -88.0
O=S1(=O)N[C@H](Cc2ccccc2)COc2cc(N3CCCC3)ccc21 | . | . | 2.2 | . | . | . | .
CCOC(=O)c1c(NC(=O)N/N=C/c2ccc(O)c(OC)c2)sc(C(C)=O)c1C | . | . | . | . | 58.0* | -197.6 | 32.7
CN(C)S(=O)(=O)c1cccc(NC(=O)COC(=O)c2ccc3ccccc3n2)c1 | -0.8 | -1.7 | -3.4 | -3.2 | 60.1* | 19.3 | 8.7
Cc1ccc(C(=O)/C=C\Nc2ccc(C)c(C)c2)cc1 | . | -61.7 | -55.6 | -17.5 | -161.8 | -145.8 | -18.1
COc1ccc(CC(=O)N2CCN(C(=O)c3ccc4nc(C)n(C5CCCC5)c4c3)CC2)cc1 | . | . | -9.7 | . | . | . | .
COc1ccc(CCNC(=O)c2nnn(-c3ccccc3OC)c2N)cc1OC | 12.7 | -12.3 | -11.3 | -0.8 | -3.0 | 1.2 | .
COc1ccc(-c2cc(C)no2)cc1S(=O)(=O)NCCCN1CCCCCC1 | . | 20.7 | 14.6 | -2.9 | -13.3 | -4.4 | .
COc1ccc(C(=O)N/N=C/c2c[nH]c3ccccc23)cc1 | 5.8 | -35.5 | -9.4 | -9.9 | -52.2 | -61.6 | .
Cc1ccccc1NC1=C/C(=N\S(=O)(=O)c2cccs2)c2ccccc2C1=O | . | 42.4 | -4.0 | -17.1 | 51.3* | -170.8 | 84.0*
Cc1cc(C(=O)CCl)c(C)n1CCc1ccc(F)cc1 | 45.2 | -3.4 | -6.1 | -13.8 | 24.8 | 21.7 | .
c1ccc(Nc2nnc(-c3ccc4c(c3)OCO4)o2)cc1 | . | . | -8.0 | . | . | . | .
Cc1cccc(OCC(O)Cn2c(=N)n(Cc3ccccc3)c3ccccc32)c1 (stereo not drawn) | 29.2 | 7.8 | -18.6 | -14.8 | 62.1* | -41.9 | 18.0
CCN(CC)c1ccc(C=Nc2ccc(C)cc2C)c(O)c1 | 7.1 | . | 18.6 | 4.8 | 9.6 | 2.6 | .
Cc1ccccc1C(=O)N1CCC(Oc2cccnc2)CC1 | . | . | 6.7 | . | . | . | .
COc1cc(/C=C(/C#N)c2nc3ccccc3[nH]2)ccc1OCC(=O)Nc1ccccc1C | . | -4.0 | -16.3 | 14.6 | 52.8* | 12.8 | 19.1
Cc1ccc(COc2ccc(C)nc2[N+](=O)[O-])cc1 | -8.9 | -74.5 | -67.3 | -14.2 | -151.2 | -154.7 | -84.8
COC(=O)[C@H](CC(C)C)N1Cc2nnn(Cc3ccc(C)cc3)c2-c2cc(F)ccc2S1(=O)=O | . | . | 3.8 | . | . | . | .

Assay outcomes (PubChem BioAssay)
